Assay results as given in ChEMBL document CHEMBL3988442, “University of Dundee, Small-Polar-MMV Screening Library” (2021).

Experiments:
[1] = biological target: T1, Aspartate--tRNA(Asp/Asn) ligase (Mycobacterium tuberculosis (strain ATCC 25618 / H37Rv)) (UniProt P9WFW3); assay: Assay for Asp RNA synthetase-1 from Mycobacterium tuberculosis; format: functional; parameters: scale not given: direction of the effect not stated beside the values; settings: 30 µM; further: in the data most compounds retested in dose-response had high values
T1 sequence (whole entry): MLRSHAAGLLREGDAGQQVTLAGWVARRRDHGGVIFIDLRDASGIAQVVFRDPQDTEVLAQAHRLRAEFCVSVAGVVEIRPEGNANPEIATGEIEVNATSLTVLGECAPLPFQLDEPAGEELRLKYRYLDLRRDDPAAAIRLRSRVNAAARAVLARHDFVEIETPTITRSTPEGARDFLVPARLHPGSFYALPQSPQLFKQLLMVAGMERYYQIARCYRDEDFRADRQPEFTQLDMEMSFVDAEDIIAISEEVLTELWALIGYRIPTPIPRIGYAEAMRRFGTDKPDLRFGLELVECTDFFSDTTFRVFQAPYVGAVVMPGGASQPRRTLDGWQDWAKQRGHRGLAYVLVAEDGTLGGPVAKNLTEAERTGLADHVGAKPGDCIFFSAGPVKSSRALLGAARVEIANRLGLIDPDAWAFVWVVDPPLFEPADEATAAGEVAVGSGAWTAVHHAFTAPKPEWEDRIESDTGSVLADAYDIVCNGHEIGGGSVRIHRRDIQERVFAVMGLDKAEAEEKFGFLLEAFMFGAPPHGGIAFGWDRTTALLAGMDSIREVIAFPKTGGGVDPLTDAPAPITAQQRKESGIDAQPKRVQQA

[2] = biological target: Shiga toxin 2 (Escherichia coli O157:H7) (UniProt P09385+P09386); assay: E. coli 0.157:H7 Shiga Toxin SOP - stx2 screening assay; format: functional; parameters: scale not given: direction of the effect not stated beside the values; settings: 30 µM

SMILES	Percent Effect [1] [%]	Percent Effect [2] [%]
CN(CCN1CCOCC1)C(=O)CCc1cccc(Cl)c1	-4.7	-13.5
Cc1cc(C)n(CC2CCCN2C(=O)Cc2c(C)noc2C)n1 (configuration not stated)	7.79	9.09
CCn1c(C)nnc1CN(C)C1CCN(CCCOC)C1 (configuration not stated)	1.79	7.8
CCC(O)CN1CCN(C(=O)c2cccn2Cc2ccccc2)CC1 (configuration not stated)	-0.0571	16.8
CC(C)(C#N)C(=O)N1CCCC(c2cc(C(F)(F)F)[nH]n2)C1 (configuration not stated)	-1.34	-11.7
COCC(=O)NCc1cc(=O)n2c(n1)CN(CC1CCOC1)CCC2 (configuration not stated)	-4.6	-5.14
COc1ccc(CN2CCn3cc(CN4CCCCC4)nc3C2)cc1	4.3	-5.01
COCCn1nc(C(=O)N2CCCC2c2cccc(F)c2)ccc1=O (configuration not stated)	2.11	1.07
O=C(NCCNc1cnccn1)C1CCN(C(=O)N2CCCC2)CC1	6.24	-37.5
CC1CCN(S(=O)(=O)NCC2CCOc3ccccc3C2)CC1 (configuration not stated)	0.0297	5.97
O=C(Nc1cccnc1)[C@H]1C[C@H]2OCC[C@H]2N(C(=O)c2ccsc2)C1	4.71	-27.5
O=C1NC(c2ccccc2)=N[C@@]12CC[C@@H]1CN(CC3CCOCC3)C[C@@H]12	1.31	-0.652
Cc1cc(CN2CCN(c3nn4cc(C)nc4s3)CC2)on1	-0.8	-27.6
NC(=O)c1nc(COc2ccc3c(c2)OCO3)no1	-0.145	-76.3
Cc1cnn(CCC(=O)N2CCCN(c3cccnn3)CC2)c1	-0.568	-11.6
c1ccc2oc(N3CCCCC3Cn3cncn3)nc2c1 (configuration not stated)	-2.88	-18.7
CC(C)Cc1noc(CN2CCN(CCOc3ccc(Cl)cc3)CC2)n1	0.745	10.8
Cc1nc(C(C)(C)NC(=O)Nc2ccccc2)no1	0.805	-0.789
CCc1nc(CN2CCCN(C(=O)C(C)n3cncn3)CC2)cs1 (configuration not stated)	-3.06	9.04
Cc1nn(C)c(C)c1C1CCCN1Cc1nc(C)c2ccccc2n1 (configuration not stated)	0.742	10.8
CN(Cc1ccco1)[C@@H]1CN(C(=O)c2ccnnc2)[C@@H]2CCCO[C@H]12	-2.73	-1.33
Cc1ccccc1CSc1nc(N)cc(N2CC[C@@H](O)C2)n1	0.861	5.97
CCOC(=O)CN1CCC(C(=O)c2cc(F)ccc2F)CC1	-0.233	-13.5
CN(Cc1noc(C2CC2)n1)C1CCN(Cc2nnc(C3CC3)o2)C1 (configuration not stated)	4.05	-15.5
O=C(C1CC1)N1CC[C@H](O)[C@@H]1Cc1ccccc1	-2	1.84
c1coc(CN2CCCC3(COCCN(Cc4c[nH]nn4)C3)C2)c1 (configuration not stated)	2.45	4.89

SMILES	Percent Effect [1] [%]	Percent Effect [2] [%]
O=C(CCc1cc2n(n1)CCCN(C(=O)c1ccccn1)C2)NC1CC1	-1.14	9.76
c1cnc(N2CCOCC3(CCCN(CC4CC4)C3)C2)cn1 (configuration not stated)	0.0873	-8.06
CCn1nc(CNC(=O)C2CC(=O)N(C3CCCC3)C2)c2ccccc21 (configuration not stated)	2.02	-13.1
COCC1COCCC12CCN(CCc1ccccc1)CC2 (configuration not stated)	-6.15	2.07
CC(O)CN1CCN(C(=O)CN(C)c2cnccn2)CC1 (configuration not stated)	4	-8.23
O=C(CC1CCCCC1)N1CCN(C(=O)NCc2ccccn2)CC1	2.1	20.8
NC(=O)c1cc(C2CCCN(C(=O)CCc3ccsc3)C2)n[nH]1 (configuration not stated)	-5.77	21.2
CCCN1CCCn2nc(CNC(=O)CCc3scnc3C)cc2C1	-0.334	3.64
Cc1cnn(CCNCc2nc(-c3ccccc3Cl)no2)c1	-2.88	-10.8
c1ccc(-c2cnc(CNCC3CCCN3c3cccnn3)o2)cc1 (configuration not stated)	1.15	11.4
O=C(NC1CC1)[C@@H]1CCO[C@@H]2CCN(Cc3ccsc3)C[C@H]21	0.474	-0.513
CC(NC(=O)N1CCN(c2ccc(Cl)cc2)CC1)C(=O)N1CCSCC1 (configuration not stated)	-5.11	11.9
CCCNCc1cc2c(C)cc(C)cc2n2c(=O)n(C)nc12	-5.73	-11.4
COc1cc(CNCc2ccnc(N3CCOCC3)c2)cc(Cl)c1OC	6.73	24.1
COC(=O)CNC(=O)CSCc1nc(O)c2cc(C(C)C)sc2n1	-0.639	-7.38
CC(C)c1nc(C2CCCN2Cc2ccccc2C#N)no1 (configuration not stated)	-6.4	-29.9
Cc1cc(N2CCC3(CCC(=O)N(CC4CC4)C3)CC2)nc(N)n1	-0.719	0.426
CCS(=O)(=O)N1CCCc2ccc(NC(=O)Cc3ccc(F)cc3)cc21	3.34	7.51
CN(C)S(=O)(=O)N1CCN(c2ccnc(N3CCCC3)n2)CC1	-2.66	-41.2
O=C(NCC1CC1)C1CCC2(CCN(C(=O)c3ccccn3)CC2)O1 (configuration not stated)	-1.39	1.47
Cc1csc(N2CCN(CCc3ccccn3)CC2C)n1 (configuration not stated)	-6.27	-7.75
Cc1ccc(N2CCCN(C(=O)c3cc(Cl)c[nH]3)CC2)nn1	-1.03	-26.5
CN(C)c1ncc(-c2cc(C(=O)O)n(CC3CC3)c2)cn1	0.577	2.77
Cc1nccn1-c1cccc(C2CCCN2S(=O)(=O)N(C)C)n1 (configuration not stated)	1.37	-8.96
Fc1ccccc1CN1C[C@@H](OCc2ccncc2)[C@H]2OCCC[C@H]21	2.94	-45.1
